From PubChem BioAssay (EPA / NIEHS)
Results filed as inconclusive are left out. Active and inactive are the calls of the source. Rule for the calls, unless noted: active = hit-call score of the fitted dose curve at least 0.9, where 1 is the maximum; inactive = score below 0.9.

Columns and labels:
[1] = molecular target: Nuclear respiratory factor 1 (Homo sapiens) (UniProt Q16656); experiment: ATG_NRF1_CIS: Attagene CIS-FACTORIAL HepG2 Assay for human Nuclear Respiratory Factor 1 (NRF1) Orphan Gene (AID 2282987); conditions: HepG2 NRF1 cis-element reporter, Attagene multiplex; actives raise or lower the signal
How it was run: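 Endogenous NRF1-driven reporter transcription measured in transiently transfected human HepG2 liver cells. Readout: reporter mRNA by RT-PCR and capillary electrophoresis with fluorescence detection, 24 h post-dosing. Gain or loss of signal fitted relative to DMSO baseline.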

[2] = ATG_NFI_CIS: Attagene CIS-FACTORIAL HepG2 Assay for human Nuclear Factor I (NFI) (AID 2282989); conditions: HepG2 cis-regulatory reporter, NFI response element transcription; actives raise or lower the signal
How it was run: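 After transient transfection of HepG2 with cis-promoter reporter constructs and 24 h dosing, RNA is reverse-transcribed, amplified, 6-FAM end-labelled and HpaI-digested before capillary analysis. Bidirectional curve fitting against DMSO.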

[3] = molecular target: Myc proto-oncogene protein (Homo sapiens) (UniProt P01106); experiment: ATG_Myc_CIS: Attagene CIS-FACTORIAL HepG2 Assay for human Myelocytomatosis (Myc) Proto-Oncogene Transcription Factor (AID 2282990); conditions: HepG2, Attagene cis-reporter transcription factor activity; actives raise or lower the signal
How it was run: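 Cells of the HepG2 human liver line bear multiple cis-driven reporter transcription units. Reporter mRNA after 24 h exposure is reverse-transcribed, amplified, labelled and resolved by capillary electrophoresis, with gain- or loss-of-signal fitting relative to DMSO.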

[4] = ATG_NRF2_ARE_CIS: Attagene CIS-FACTORIAL HepG2 Assay for human Nuclear Factor Erythroid 2 Related Factor 2 (NFR2) response to Antioxidant Response Elements (ARE) (AID 2282992); conditions: HepG2 Attagene ARE/NRF2 reporter, transcription factor activity; actives raise or lower the signal
How it was run: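 Endogenous transcription factor activity read out as reporter transcript levels (RT-PCR plus capillary electrophoresis, fluorescence) in transiently transfected HepG2 cells. Measured at 24 h after dosing; gain or loss of signal fitted versus DMSO.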

[5] = ATG_Oct_MLP_CIS: Attagene CIS-FACTORIAL HepG2 Assay for human Octamer-Binding Transcription Factor (Oct) (AID 2282993); conditions: HepG2 Attagene cis-factorial Oct reporter, mRNA; actives raise or lower the signal
How it was run: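 Cells of the HepG2 line express promoter-controlled reporter sequences whose mRNA levels, after 24 h treatment, are measured by RT-PCR and capillary electrophoresis. Increases and decreases are scored relative to DMSO.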

[6] = molecular target: Cellular tumor antigen p53 (Homo sapiens) (UniProt P04637); experiment: ATG_p53_CIS: Attagene CIS-FACTORIAL HepG2 Assay for human p53 Transcription Factor (AID 2282994); conditions: HepG2 p53 cis-element reporter, Attagene mRNA; actives raise or lower the signal
How it was run: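 Endogenous p53 activity read in transiently transfected HepG2 from a cis-element-driven reporter transcript after 24 h exposure. RNA reverse-transcribed, PCR-amplified, fluorescently labelled and sized by capillary electrophoresis; gain or loss fitted against DMSO baseline.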

[7] = BSK_3C_TissueFactor: BioMAP Diversity Plus: 3C Assay for Tissue Factor Biomarker Activity (AID 2282997); conditions: BioMAP 3C HUVEC, tissue factor biomarker readout; actives raise or lower the signal
How it was run: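 After a 24 h chemical exposure of primary human umbilical vein endothelial cells, Tissue Factor levels were quantified by ELISA.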

[8] = BSK_3C_uPAR: BioMAP Diversity Plus: 3C Assay for Urokinase-type plasminogen activator receptor (uPAR) Biomarker Activity (AID 2282998); conditions: BioMAP 3C HUVEC, uPAR biomarker ELISA; actives raise or lower the signal
How it was run: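 Endothelial primary cells of human umbilical vein origin received test chemical; 24 h later uPAR was assayed by ELISA. Fitting was bidirectional, DMSO as negative control.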

[9] = BSK_3C_VCAM1: BioMAP Diversity Plus: 3C Assay for Vascular cell adhesion molecule 1 (VCAM1) Biomarker Activity (AID 2282999); conditions: BioMAP 3C HUVEC, VCAM1 ELISA, cytokine-stimulated; actives raise or lower the signal
How it was run: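 Activity fitted in both directions relative to DMSO, with ELISA measurement of the surface marker on primary HUVEC (3C) at 24 h post-treatment; parallel SRB staining (0.1% SRB, TCA-fixed, 560 nm) flagged overt cytotoxicity.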

[10] = molecular target: human Peroxisome Proliferator-activated Receptor alpha (PPARa), PPARA (gene 5465) (UniProt Q07869); experiment: ATG_PPARa_TRANS: Attagene TRANS-FACTORIAL HepG2 Assay for human Peroxisome Proliferator-activated Receptor alpha (PPARa) (AID 2283001; active = hit-call score of the fitted dose curve at least 0.9, where 1 is the maximum)
How it was run: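 Transfected HepG2 cells treated with test chemical for 24 h. RNA isolated, reverse-transcribed with oligo(dT), PCR-amplified, FAM-labelled and HpaI-digested. Fragments sized by capillary electrophoresis; gain-of-signal fit relative to DMSO.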

[11] = read-out: Intercellular Adhesion Molecule 1 (ICAM1), ICAM1 (gene 3383); experiment: BSK_3C_ICAM1: BioMAP Diversity Plus: 3C Assay for Intercellular Adhesion Molecule 1 (ICAM1) Biomarker Activity (AID 2283003); conditions: primary human endothelial cells (HUVEC); actives raise or lower the signal
How it was run: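 Using DMSO as baseline, bidirectional curve fitting was applied to ICAM-1 ELISA signals from HUVEC in the 3C system, measured 24 h after compound addition.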

[12] = BSK_3C_Proliferation: Cell Proliferation Assessment in the BioMAP Diversity Plus: 3C Assay (AID 2283006); conditions: primary human endothelial cells (HUVEC)
How it was run: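 Measured here: sulforhodamine B (0.1%) staining of TCA-fixed sub-confluent umbilical vein endothelial cultures 48 h post-dosing, absorbance 560 nm. DMSO served as negative control and baseline; both signal gain and loss were modelled.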

[13] = molecular target: Nuclear receptor subfamily 1 group I member 2 (Homo sapiens) (UniProt O75469); experiment: ATG_PXR_TRANS: Attagene TRANS-FACTORIAL HepG2 Assay for human Pregnane X Receptor (PXR) (AID 2283008; active = hit-call score of the fitted dose curve at least 0.9, where 1 is the maximum)
How it was run: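 Transactivation by exogenous PXR–GAL4 fusion measured as reporter transcript induction after 24 h compound treatment of transfected human HepG2 cells. Read-out via RT-PCR and capillary electrophoresis of labelled fragments, fitted upward relative to DMSO.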

[14] = molecular target: human Peroxisome Proliferator-activated Receptor delta (PPARd), PPARD (gene 5467) (UniProt Q03181); experiment: ATG_PPARd_TRANS: Attagene TRANS-FACTORIAL HepG2 Assay for human Peroxisome Proliferator-activated Receptor delta (PPARd) (AID 2283002; active = hit-call score of the fitted dose curve at least 0.9, where 1 is the maximum)
How it was run: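 Cell-based TRANS reporter: HepG2, transient MRTU transfection, 24 h exposure. Readout = reporter mRNA (RT-PCR/CE, 6-FAM). Gain-of-signal fit vs DMSO control.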

[15] = molecular target: Peroxisome proliferator-activated receptor gamma (Homo sapiens) (UniProt P37231); experiment: ATG_PPARg_TRANS: Attagene TRANS-FACTORIAL HepG2 Assay for human Peroxisome Proliferator-activated Receptor-gamma (PPARg) (AID 2283007; active = hit-call score of the fitted dose curve at least 0.9, where 1 is the maximum)
How it was run: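 Read-out: reporter mRNA induction, detected by fluorescence after RT-PCR and capillary electrophoresis. Transiently transfected human HepG2 liver cells carrying a chimeric NR-Gal4 construct were dosed for 24 h; activity was fitted upward relative to DMSO.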

[16] = BSK_4H_Eotaxin3: BioMAP Diversity Plus: 4H Assay for Eotaxin 3 Biomarker Activity (AID 2283000); conditions: primary human endothelial cells (HUVEC); actives raise or lower the signal;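 note: CCL26 protein level quantified by ELISA in parallel with SRB cytotoxicity check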
How it was run: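 Chemicals were added to human umbilical vein endothelium cultures, and Eotaxin-3 was quantified by ELISA at 24 h. Values were derived by bidirectional fitting with DMSO serving as negative control and activity baseline.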

[17] = molecular target: human Retinoic Acid Receptor beta (RARb), RARB (gene 5915) (UniProt P10826); experiment: ATG_RARb_TRANS: Attagene TRANS-FACTORIAL HepG2 Assay for human Retinoic Acid Receptor beta (AID 2283004; active = hit-call score of the fitted dose curve at least 0.9, where 1 is the maximum)
How it was run: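 Transient transfection of HepG2 with multiple reporter units → chemical dosing, 24 h → total RNA isolation → RT with oligo(dT) → reporter-specific PCR, 6-FAM primer extension, HpaI digest → capillary electrophoresis. Positive direction vs DMSO control.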

[18] = molecular target: Retinoic acid receptor alpha (Homo sapiens) (UniProt P10276); experiment: ATG_RARa_TRANS: Attagene TRANS-FACTORIAL HepG2 Assay for human Retinoic Acid Receptor alpha (RARa) (AID 2283005; active = hit-call score of the fitted dose curve at least 0.9, where 1 is the maximum)
How it was run: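 Reporter transcripts, measured by RT-PCR with fluorescent labeling and capillary electrophoresis after 24 h dosing, reflect activity of an exogenous human RARa–GAL4 fusion in transiently transfected HepG2. Fitted for increase relative to DMSO.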

[19] = molecular target: human Retinoic Acid Receptor gamma (RARg), RARG (gene 5916) (UniProt P13631); experiment: ATG_RARg_TRANS: Attagene TRANS-FACTORIAL HepG2 Assay for human Retinoic Acid Receptor gamma (RARg) (AID 2283009; active = hit-call score of the fitted dose curve at least 0.9, where 1 is the maximum)
How it was run: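 Gain-of-signal relative to DMSO is reported from fluorescent capillary electrophoresis of RT-PCR reporter products. These came from HepG2 cells expressing transfected RARg-GAL4 chimeras with UAS reporters, harvested 24 h after dosing.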

Chain of Cellular tumor antigen p53 (Homo sapiens) (P04637 whole entry, looked up): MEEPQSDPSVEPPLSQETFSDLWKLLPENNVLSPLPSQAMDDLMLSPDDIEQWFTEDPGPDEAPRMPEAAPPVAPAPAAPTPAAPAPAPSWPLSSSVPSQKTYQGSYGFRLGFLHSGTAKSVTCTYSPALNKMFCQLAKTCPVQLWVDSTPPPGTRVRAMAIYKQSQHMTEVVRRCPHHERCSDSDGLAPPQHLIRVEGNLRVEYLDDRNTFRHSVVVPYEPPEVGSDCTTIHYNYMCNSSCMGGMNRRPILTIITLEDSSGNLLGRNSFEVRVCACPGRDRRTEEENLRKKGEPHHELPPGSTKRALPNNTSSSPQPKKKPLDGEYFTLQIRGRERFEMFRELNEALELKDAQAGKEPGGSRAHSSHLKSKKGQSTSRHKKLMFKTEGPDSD
Chain of human Peroxisome Proliferator-activated Receptor delta (PPARd), PPARD (gene 5467) (Q03181 whole entry, looked up): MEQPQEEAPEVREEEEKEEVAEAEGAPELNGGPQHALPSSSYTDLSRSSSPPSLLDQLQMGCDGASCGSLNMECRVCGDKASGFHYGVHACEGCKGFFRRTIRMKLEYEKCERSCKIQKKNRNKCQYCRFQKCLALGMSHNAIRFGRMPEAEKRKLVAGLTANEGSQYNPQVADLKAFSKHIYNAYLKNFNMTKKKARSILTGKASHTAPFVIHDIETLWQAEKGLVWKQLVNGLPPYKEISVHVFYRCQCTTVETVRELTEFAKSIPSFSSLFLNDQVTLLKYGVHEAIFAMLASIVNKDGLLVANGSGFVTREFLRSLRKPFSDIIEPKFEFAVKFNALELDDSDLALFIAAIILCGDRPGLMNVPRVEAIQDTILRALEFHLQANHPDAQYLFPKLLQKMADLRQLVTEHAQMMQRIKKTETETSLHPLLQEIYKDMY
Chain of Myc proto-oncogene protein (Homo sapiens) (P01106 whole entry, looked up): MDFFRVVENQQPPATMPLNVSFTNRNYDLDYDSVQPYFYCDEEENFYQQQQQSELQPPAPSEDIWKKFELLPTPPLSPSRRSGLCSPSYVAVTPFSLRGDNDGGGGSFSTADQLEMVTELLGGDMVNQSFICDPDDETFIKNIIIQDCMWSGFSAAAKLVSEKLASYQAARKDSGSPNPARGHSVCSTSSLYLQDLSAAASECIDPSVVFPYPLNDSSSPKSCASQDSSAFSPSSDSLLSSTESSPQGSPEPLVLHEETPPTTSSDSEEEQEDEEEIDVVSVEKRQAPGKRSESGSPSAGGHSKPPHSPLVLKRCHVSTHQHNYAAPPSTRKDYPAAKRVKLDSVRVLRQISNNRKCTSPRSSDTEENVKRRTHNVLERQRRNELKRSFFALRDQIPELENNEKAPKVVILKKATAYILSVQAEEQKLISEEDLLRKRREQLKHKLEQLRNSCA
Chain of Nuclear respiratory factor 1 (Homo sapiens) (Q16656 whole entry, looked up): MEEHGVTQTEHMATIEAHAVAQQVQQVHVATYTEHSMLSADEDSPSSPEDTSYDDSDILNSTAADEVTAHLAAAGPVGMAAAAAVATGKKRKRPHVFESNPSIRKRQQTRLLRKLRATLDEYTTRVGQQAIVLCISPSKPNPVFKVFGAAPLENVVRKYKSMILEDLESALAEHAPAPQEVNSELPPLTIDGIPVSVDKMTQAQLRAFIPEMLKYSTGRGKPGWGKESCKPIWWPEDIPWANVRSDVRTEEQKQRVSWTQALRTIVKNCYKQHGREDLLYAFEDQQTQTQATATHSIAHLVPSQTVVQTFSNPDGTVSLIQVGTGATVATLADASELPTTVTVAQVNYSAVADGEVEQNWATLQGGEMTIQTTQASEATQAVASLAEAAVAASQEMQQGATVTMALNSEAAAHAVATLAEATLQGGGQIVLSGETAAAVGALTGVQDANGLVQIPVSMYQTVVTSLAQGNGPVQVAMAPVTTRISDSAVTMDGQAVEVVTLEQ
Chain of Nuclear receptor subfamily 1 group I member 2 (Homo sapiens) (O75469 whole entry, looked up, the tested form may be a part): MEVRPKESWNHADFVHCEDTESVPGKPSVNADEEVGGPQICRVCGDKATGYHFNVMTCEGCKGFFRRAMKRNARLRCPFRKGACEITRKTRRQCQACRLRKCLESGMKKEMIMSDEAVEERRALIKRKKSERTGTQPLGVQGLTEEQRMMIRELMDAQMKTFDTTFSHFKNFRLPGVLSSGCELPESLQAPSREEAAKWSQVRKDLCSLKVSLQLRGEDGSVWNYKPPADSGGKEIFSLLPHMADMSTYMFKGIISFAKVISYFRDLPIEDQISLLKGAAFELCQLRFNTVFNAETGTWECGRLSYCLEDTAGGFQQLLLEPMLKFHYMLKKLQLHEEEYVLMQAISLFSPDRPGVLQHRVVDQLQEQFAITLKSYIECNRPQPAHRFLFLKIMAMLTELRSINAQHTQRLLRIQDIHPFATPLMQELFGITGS
Chain of Peroxisome proliferator-activated receptor gamma (Homo sapiens) (P37231 whole entry, looked up, the tested form may be a part): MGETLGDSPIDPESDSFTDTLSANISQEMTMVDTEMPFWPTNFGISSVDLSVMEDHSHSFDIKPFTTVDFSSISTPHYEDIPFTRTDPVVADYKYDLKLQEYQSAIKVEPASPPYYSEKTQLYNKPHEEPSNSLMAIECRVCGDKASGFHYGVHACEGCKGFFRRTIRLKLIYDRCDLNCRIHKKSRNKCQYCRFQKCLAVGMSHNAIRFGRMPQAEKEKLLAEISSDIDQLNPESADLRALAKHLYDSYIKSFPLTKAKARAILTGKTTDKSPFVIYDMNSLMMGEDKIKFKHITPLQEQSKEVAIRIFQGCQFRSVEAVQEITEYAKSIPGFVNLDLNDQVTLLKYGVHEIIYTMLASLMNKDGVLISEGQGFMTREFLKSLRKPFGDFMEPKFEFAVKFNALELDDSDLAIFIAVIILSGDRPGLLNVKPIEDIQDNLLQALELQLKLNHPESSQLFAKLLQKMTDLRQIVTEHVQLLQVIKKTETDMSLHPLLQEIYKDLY
Chain of human Peroxisome Proliferator-activated Receptor alpha (PPARa), PPARA (gene 5465) (Q07869 whole entry, looked up, the tested form may be a part): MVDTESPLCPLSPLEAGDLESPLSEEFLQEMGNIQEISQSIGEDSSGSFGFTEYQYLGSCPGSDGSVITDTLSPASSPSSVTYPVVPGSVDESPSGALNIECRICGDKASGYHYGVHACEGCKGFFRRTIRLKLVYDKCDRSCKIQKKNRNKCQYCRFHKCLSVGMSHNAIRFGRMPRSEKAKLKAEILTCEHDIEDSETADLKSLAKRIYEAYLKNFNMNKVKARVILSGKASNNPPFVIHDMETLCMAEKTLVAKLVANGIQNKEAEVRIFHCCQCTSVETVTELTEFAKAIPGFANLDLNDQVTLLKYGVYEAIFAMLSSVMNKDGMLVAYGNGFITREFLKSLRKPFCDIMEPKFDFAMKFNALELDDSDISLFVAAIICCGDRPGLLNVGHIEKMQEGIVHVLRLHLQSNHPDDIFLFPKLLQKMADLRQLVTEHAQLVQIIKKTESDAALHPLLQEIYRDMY
Chain of human Retinoic Acid Receptor gamma (RARg), RARG (gene 5916) (P13631 whole entry, looked up, the tested form may be a part): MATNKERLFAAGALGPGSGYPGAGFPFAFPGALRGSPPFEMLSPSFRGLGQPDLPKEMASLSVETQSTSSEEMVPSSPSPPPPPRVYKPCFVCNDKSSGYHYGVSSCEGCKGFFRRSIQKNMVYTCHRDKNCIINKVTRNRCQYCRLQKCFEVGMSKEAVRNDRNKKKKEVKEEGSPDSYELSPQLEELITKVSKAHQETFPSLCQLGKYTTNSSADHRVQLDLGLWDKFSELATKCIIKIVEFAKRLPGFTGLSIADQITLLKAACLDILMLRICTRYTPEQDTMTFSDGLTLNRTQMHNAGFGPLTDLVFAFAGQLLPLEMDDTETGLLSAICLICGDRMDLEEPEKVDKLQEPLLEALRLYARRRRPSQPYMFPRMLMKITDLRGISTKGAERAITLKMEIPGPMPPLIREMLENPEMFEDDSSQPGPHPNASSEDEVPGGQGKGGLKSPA
Chain of human Retinoic Acid Receptor beta (RARb), RARB (gene 5915) (P10826 whole entry, looked up): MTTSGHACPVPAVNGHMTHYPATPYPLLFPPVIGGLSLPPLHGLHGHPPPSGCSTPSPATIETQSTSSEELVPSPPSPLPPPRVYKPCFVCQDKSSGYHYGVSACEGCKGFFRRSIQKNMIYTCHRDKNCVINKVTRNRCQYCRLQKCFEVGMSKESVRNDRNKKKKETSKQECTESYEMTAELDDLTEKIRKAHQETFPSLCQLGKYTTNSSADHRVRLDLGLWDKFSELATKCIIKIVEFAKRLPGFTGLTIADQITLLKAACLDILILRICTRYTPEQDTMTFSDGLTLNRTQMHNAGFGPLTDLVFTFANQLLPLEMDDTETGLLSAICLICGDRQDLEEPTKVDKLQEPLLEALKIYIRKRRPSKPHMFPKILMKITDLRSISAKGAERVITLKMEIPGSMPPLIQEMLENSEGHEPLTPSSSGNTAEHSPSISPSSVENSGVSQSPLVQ
Chain of Retinoic acid receptor alpha (Homo sapiens) (P10276 whole entry, looked up, the tested form may be a part): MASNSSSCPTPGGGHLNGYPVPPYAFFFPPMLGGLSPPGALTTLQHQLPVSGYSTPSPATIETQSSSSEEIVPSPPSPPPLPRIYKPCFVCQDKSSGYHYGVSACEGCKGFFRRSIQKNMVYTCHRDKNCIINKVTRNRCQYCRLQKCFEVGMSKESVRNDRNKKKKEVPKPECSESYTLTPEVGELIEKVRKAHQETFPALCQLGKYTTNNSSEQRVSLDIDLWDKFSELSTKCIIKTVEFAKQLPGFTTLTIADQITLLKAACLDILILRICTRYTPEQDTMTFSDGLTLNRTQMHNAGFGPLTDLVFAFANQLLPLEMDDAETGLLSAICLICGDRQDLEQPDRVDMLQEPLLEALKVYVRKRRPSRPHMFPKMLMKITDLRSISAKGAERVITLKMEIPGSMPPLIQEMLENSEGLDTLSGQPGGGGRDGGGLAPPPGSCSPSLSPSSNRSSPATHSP

Structure (SMILES): CCCCc1ccc2c(n1)[C@@H](c1ccc(OC)cc1C[C@H](C)C(=O)O)[C@H](C(=O)O)[C@H]2c1ccc2c(c1)OCO2
- outcome [1]: inactive
- outcome [2]: inactive
- outcome [3]: inactive
- outcome [4]: inactive
- outcome [5]: inactive
- outcome [6]: inactive
- outcome [7]: inactive
- outcome [8]: inactive
- outcome [9]: inactive
- outcome [10]: inactive
- outcome [11]: inactive
- outcome [12]: inactive
- outcome [13]: inactive

Structure (SMILES): CCOc1ccc2c(c1)C(C)=CC(C)(C)N2
- AC50 [1]: 133 µM (active)
- AC50 [2]: 166 µM (active)
- outcome [3]: inactive
- AC50 [4]: 27.1 µM (active)
- AC50 [5]: 142 µM (active)
- outcome [6]: inactive
- outcome [7]: inactive
- outcome [8]: inactive
- outcome [9]: inactive
- outcome [10]: inactive
- AC50 [14]: 170 µM (active)
- outcome [11]: inactive
- outcome [12]: inactive
- AC50 [15]: 28.7 µM (active)
- AC50 [13]: 1.86 µM (active)

Structure (SMILES): C=CCc1ccc(O)c(OC)c1
- outcome [1]: inactive
- outcome [2]: inactive
- outcome [3]: inactive
- AC50 [4]: 27 µM (active)
- outcome [5]: inactive
- outcome [6]: inactive
- outcome [7]: inactive
- outcome [8]: inactive
- outcome [9]: inactive
- outcome [10]: inactive
- outcome [11]: inactive
- outcome [12]: inactive
- AC50 [15]: 40.5 µM (active)
- AC50 [13]: 38.5 µM (active)

Structure (SMILES): CC(=O)C(C)=CC1C(C)=CCCC1(C)C (centres undefined)
- outcome [1]: inactive
- outcome [2]: inactive
- outcome [3]: inactive
- outcome [4]: inactive
- outcome [5]: inactive
- outcome [6]: inactive
- outcome [7]: inactive
- outcome [8]: inactive
- outcome [9]: inactive
- outcome [16]: inactive
- outcome [10]: inactive
- outcome [14]: inactive
- outcome [11]: inactive
- outcome [12]: inactive

Structure (SMILES): COc1cc(S(=O)(=O)O)c(C)cc1N=Nc1c(O)ccc2cc(S(=O)(=O)O)ccc12
- outcome [1]: inactive
- outcome [2]: inactive
- outcome [3]: inactive
- outcome [4]: inactive
- outcome [5]: inactive
- outcome [6]: inactive
- outcome [7]: inactive
- outcome [8]: inactive
- outcome [9]: inactive
- outcome [16]: inactive
- outcome [14]: inactive
- outcome [11]: inactive
- outcome [12]: inactive
- outcome [15]: inactive

Structure (SMILES): NCCO
- outcome [1]: inactive
- outcome [2]: inactive
- outcome [3]: inactive
- outcome [4]: inactive
- outcome [5]: inactive
- outcome [6]: inactive
- outcome [7]: inactive
- outcome [8]: inactive
- outcome [9]: inactive
- outcome [11]: inactive
- outcome [17]: inactive
- outcome [18]: inactive
- outcome [12]: inactive
- outcome [19]: inactive

Structure (SMILES): COc1ccc2c(c1)c(CC(=O)O)c(C)n2C(=O)c1ccc(Cl)cc1
- outcome [1]: inactive
- outcome [2]: inactive
- outcome [3]: inactive
- outcome [4]: inactive
- outcome [5]: inactive
- outcome [6]: inactive
- outcome [7]: inactive
- outcome [8]: inactive
- outcome [9]: inactive
- outcome [16]: inactive
- outcome [10]: inactive
- outcome [14]: inactive
- outcome [11]: inactive
- outcome [12]: inactive
- outcome [13]: inactive
